Inconclusive results are not listed. A call without a number means that no potency is given here. Calls of active or inactive are those of the source. Unless noted, the call rests on the fitted dose curve; in most records, active means well fitted curve in the direction sought with a large enough effect; inconclusive means small, poorly fitted or top-dose-only effect, or another doubt; inactive means no such curve, though single readings can be large; an effect the other way counts as inactive or inconclusive.
What was measured:
[1] = biological target: Rap guanine nucleotide exchange factor 3 (Homo sapiens) (UniProt O95398); test: Confirmatory qHTS for agonist of cAMP-regulated guanine nucleotide exchange factor 3 (EPAC1) (AID 1645881);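 further: EPAC1 catalysed release of BODIPY-GDP from Rap1B seen as fluorescence loss; nearly all actives have a fitted effect of over 75% in size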
Rap guanine nucleotide exchange factor 3 (Homo sapiens), sequence (O95398 whole entry, looked up): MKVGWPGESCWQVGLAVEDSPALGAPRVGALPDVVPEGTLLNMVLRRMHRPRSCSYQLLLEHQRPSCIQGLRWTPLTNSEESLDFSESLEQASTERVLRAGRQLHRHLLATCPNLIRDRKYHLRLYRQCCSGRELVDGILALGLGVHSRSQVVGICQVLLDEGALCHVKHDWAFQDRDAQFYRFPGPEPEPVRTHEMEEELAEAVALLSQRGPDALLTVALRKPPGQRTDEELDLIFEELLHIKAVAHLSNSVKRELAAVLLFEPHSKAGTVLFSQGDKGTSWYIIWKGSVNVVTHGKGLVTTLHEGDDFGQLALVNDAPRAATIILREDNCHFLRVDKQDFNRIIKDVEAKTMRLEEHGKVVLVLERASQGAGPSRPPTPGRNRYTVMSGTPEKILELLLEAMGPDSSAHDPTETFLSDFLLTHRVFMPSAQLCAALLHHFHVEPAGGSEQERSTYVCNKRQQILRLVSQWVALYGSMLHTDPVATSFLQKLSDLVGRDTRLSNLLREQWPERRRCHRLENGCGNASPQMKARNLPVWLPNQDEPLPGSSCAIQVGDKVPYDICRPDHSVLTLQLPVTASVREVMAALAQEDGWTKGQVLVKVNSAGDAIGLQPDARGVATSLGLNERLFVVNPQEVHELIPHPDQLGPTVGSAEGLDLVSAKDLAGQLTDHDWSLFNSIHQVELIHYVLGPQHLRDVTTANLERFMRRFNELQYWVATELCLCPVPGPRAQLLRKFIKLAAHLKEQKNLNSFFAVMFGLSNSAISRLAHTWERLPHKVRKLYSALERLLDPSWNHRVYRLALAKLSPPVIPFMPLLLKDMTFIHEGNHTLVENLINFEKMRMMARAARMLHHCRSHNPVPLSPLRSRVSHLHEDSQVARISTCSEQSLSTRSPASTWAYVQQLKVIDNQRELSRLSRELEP

[2] = biological target: Rap guanine nucleotide exchange factor 4 (Homo sapiens) (UniProt Q8WZA2); test: Confirmatory qHTS for agonist of cAMP-regulated guanine nucleotide exchange factor 4 (EPAC2) (AID 1645884);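 further: nucleotide exchange releases bodipy-GDP from Rap1 and this lowers its fluorescence; nearly all actives have a fitted effect of over 65% in size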
Rap guanine nucleotide exchange factor 4 (Homo sapiens), sequence (Q8WZA2 whole entry, looked up): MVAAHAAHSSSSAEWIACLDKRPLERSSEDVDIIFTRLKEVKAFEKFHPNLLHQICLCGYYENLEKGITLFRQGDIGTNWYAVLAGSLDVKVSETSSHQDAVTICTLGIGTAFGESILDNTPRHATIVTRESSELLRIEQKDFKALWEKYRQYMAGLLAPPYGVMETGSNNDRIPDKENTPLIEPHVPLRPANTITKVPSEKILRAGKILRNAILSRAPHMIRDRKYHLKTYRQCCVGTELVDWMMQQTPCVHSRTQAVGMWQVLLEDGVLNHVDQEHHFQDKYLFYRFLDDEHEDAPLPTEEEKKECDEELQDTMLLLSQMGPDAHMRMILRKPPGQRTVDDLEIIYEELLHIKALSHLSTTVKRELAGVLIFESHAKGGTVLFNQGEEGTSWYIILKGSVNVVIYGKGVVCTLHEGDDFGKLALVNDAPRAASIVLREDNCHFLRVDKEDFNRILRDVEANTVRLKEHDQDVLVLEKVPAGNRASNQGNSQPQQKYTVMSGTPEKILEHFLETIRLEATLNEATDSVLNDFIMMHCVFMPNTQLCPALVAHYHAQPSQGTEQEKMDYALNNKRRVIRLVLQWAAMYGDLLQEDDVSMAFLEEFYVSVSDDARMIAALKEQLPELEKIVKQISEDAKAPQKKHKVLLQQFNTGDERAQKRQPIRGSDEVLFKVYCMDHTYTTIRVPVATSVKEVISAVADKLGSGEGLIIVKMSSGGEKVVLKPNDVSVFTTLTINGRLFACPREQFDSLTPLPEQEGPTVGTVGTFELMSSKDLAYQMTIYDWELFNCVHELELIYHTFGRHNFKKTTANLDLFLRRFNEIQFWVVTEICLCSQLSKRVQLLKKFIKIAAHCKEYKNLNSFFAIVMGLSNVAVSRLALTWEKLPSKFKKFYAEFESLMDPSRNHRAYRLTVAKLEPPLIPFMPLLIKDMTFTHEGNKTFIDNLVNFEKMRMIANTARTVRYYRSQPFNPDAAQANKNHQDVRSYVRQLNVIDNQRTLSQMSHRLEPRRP

[3] = biological target: Rap guanine nucleotide exchange factor 3 (Homo sapiens) (UniProt O95398); test: Counterscreen qHTS for antagonist of cAMP-regulated guanine nucleotide exchange factor 3 (EPAC1) (AID 1645888);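 further: fluorescence loss as bound BODIPY-GDP is released from Rap1B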
Method in brief: (§1)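 Measured: fluorescence of BODIPY-GDP bound to Rap1B, which falls as exchange proceeds. Conditions include 50 uM competing GDP, 5 and 30 min reads, and a later cAMP challenge for antagonist detection.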

[4] = biological target: Rap guanine nucleotide exchange factor 3 (Homo sapiens) (UniProt O95398); test: Counterscreen qHTS for agonist of cAMP-regulated guanine nucleotide exchange factor 3 (EPAC1) (AID 1645889); further: nearly all actives have a fitted effect of over 40% in size
Method in brief: as §1

[5] = biological target: DNA repair nuclease/redox regulator APEX1 (Homo sapiens) (UniProt P27695); test: qHTS Validation Assay for Inhibitors of the Human Apurinic/apyrimidinic Endonuclease 1 (APE1) (AID 1705;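 further: TAMRA fluorescence gain over two minutes as APE1 cuts a quenched THF abasic duplex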)
DNA repair nuclease/redox regulator APEX1 (Homo sapiens), sequence (P27695 whole entry, looked up): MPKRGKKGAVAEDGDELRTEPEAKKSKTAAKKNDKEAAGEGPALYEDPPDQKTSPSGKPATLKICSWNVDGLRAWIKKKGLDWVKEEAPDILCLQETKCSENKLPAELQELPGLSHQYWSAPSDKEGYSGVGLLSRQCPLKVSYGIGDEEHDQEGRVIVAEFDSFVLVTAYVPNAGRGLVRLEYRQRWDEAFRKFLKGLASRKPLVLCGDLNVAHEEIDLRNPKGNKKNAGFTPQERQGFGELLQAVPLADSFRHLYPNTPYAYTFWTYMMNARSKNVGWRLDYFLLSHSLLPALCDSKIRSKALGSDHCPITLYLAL
Method in brief: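 Substrate: 50 nM final fluorophore/quencher THF-abasic duplex. Enzyme preincubated with compounds 15 min, RT. Progress derived from fluorescence difference, third minus first kinetic read.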

[6] = Counterscreen for APE1 Inhibitors: Fluorescent Dye Displacement Validation Assay (AID 1707)
Method in brief: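 Thiazole Orange (250 nM) bound to 50 nM TAMRA-labelled dsDNA with tetrahydrofuran abasic site; displacement by DNA-binding compounds lowers fluorescence. Buffer 50 mM Tris-HCl pH 7.5, 50 mM NaCl, 2 mM MgCl2, 0.01% Tween-20; endpoint read at 480/540 nm.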

[7] = biological target: Endonuclease 4 (Escherichia coli (strain K12)) (UniProt P0A6C1); test: Counterscreen for APE1 Inhibitors: qHTS Validation Assay for Inhibitors of Endonuclease IV (AID 1708)
Method in brief: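 2 nM enzyme was preincubated with compounds for 15 min at room temperature in 50 mM Tris-HCl pH 7.5, 50 mM NaCl, 2 mM MgCl2, 1 mM DTT, 0.01% Tween-20. 50 nM THF-abasic TAMRA/BHQ-2 duplex substrate started the reaction.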

[8] = qHTS for differential inhibitors of proliferation of Plasmodium falciparum line 3D7 (AID 1876);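 further: parasite growth measured after three days of culture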
[9] = qHTS for differential inhibitors of proliferation of Plasmodium falciparum line Dd2 (AID 1882); conditions: Potency: Plasmodium falciparum Dd2 proliferation inhibition;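 further: compound exposure of 72 h on infected erythrocytes; nearly all actives have a fitted effect of over 65% in size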
Method in brief: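 SYBR Green I DNA fluorescence read-out, ex 485/em 535 nm. Signals were normalized to 0.29 uM artemisinin and DMSO wells, then corrected using vehicle-only plates flanking each stack. Parasite growth ran 72 h in erythrocytes before lysis.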

[10] = qHTS for differential inhibitors of proliferation of Plasmodium falciparum line W2 (AID 1883); conditions: Potency: Plasmodium falciparum W2 proliferation inhibition;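 further: potency means the concentration at half of the fitted maximal effect; parasites grown with compound for 72 h before lysis and staining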
[11] = biological target: ATP-dependent DNA helicase Q1 (Homo sapiens) (UniProt P46063); test: qHTS Validation Assay for Inhibitors of RecQ-Like Dna Helicase 1 (RECQ1) (AID 2353)
ATP-dependent DNA helicase Q1 (Homo sapiens), sequence (P46063 whole entry, looked up): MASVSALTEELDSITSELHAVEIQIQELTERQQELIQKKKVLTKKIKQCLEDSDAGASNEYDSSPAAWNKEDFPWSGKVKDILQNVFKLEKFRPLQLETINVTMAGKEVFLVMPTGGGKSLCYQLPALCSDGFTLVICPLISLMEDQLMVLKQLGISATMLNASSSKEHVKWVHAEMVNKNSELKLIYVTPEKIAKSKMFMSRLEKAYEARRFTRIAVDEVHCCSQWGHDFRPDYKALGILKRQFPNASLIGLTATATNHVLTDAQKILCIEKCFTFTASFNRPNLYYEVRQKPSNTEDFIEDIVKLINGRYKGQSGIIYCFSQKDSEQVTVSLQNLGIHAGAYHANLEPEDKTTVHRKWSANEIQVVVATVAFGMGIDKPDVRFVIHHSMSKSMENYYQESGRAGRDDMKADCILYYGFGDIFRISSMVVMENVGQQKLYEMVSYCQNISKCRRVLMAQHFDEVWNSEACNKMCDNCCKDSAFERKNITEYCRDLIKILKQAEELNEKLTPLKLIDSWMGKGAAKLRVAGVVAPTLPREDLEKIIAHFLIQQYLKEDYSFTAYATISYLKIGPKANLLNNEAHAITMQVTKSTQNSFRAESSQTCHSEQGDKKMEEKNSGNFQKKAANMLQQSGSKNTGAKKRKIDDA
Method in brief: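 50 nM RECQ1T1 preincubated 15 min with compound in Tris pH 8.0 buffer with MgCl2, DTT, Tween-20 and 2.5 ug/ml poly(dI-dC); started with 200 nM TAMRA/BHQ-2 forked duplex and 2 mM ATP. Unwinding read as fluorescence (525/598 nm), two reads 2 h apart.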

[12] = biological target: RecQ-like DNA helicase BLM (Homo sapiens) (UniProt P54132); test: qHTS Validation Assay for Inhibitors of Bloom's syndrome helicase (BLM) (AID 2364)
Method in brief: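 BLM 50 nM in 25 mM Tris-HCl pH 8.0, 5 mM NaCl, 2 mM MgCl2, 1 mM DTT, 0.01% Tween-20, 2.5 ug/ml poly(dI-dC); 15 min cpd preinc, RT. Start: 200 nM forked DNA + 2 mM ATP (final). TAMRA read, 2 reads 2 h apart.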

[13] = Validation screen for inhibitors of Lassa infection (AID 463096; calls by dose curve)
[14] = Validation screen for small molecules that induce DNA re-replication in MCF 10A normal breast cells (AID 463097); further: nearly all actives have a fitted effect of over 60% in size
Method in brief: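 Following 48 hr compound incubation (37 C, 5% CO2), MCF 10A cells receive Hoechst for 40 min at 37 C. Nuclei are then scanned (excitation 405 nm, emission 500-530 nm) for total fluorescence intensity.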

[15] = Quantitative high throughput screen for delayed death inhibitors of the malarial parasite plastid, 48 hour incubation (AID 488752); further: nearly all actives have a fitted effect of over 65% in size
Method in brief: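 Erythrocytes infected with P. falciparum carrying an integrated firefly luciferase reporter (2% hematocrit, 0.1% parasitemia final) were exposed to compounds in RPMI 1640/0.5% Albumax for 48 h at 37 C, 5% CO2. Growth inhibition was scored as reduced luminescence.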

[16] = biological target: Thyrotropin receptor (Homo sapiens) (UniProt P16473); test: qHTS Assay for Antagonists of the Thyroid Stimulating Hormone Receptor (AID 488980)
Thyrotropin receptor (Homo sapiens), sequence (P16473 whole entry, looked up): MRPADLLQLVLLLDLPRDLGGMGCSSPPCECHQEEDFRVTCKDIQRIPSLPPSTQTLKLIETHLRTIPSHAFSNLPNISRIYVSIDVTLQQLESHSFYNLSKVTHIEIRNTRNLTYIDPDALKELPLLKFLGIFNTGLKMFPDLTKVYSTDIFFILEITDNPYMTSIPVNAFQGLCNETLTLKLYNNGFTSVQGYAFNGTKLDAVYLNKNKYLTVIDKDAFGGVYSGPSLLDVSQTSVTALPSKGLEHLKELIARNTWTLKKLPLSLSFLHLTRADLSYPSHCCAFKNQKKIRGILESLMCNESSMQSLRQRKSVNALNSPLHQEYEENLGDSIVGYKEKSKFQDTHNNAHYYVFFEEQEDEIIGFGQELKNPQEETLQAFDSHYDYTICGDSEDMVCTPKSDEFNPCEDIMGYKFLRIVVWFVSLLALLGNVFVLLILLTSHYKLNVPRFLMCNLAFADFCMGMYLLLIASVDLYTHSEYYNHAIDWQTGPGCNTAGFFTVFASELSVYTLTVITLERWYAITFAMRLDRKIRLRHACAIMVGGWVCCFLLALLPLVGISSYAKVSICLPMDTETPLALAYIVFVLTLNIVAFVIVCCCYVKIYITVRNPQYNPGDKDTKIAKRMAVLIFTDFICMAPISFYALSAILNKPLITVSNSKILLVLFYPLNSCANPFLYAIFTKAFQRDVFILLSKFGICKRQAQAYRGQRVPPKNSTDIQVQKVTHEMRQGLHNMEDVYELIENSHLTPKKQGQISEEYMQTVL
Method in brief: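 Inhibition of TSH-stimulated cAMP accumulation was quantified by homogeneous time-resolved FRET in TSHR-transfected HEK293 cells. Agonist: TSH, 4 nM final (EC80).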

[17] = biological target: Galactokinase (Homo sapiens) (UniProt P51570); test: qHTS Validation Assay for Inhibitors of Human Galactokinase (GALK) (AID 493189)
Galactokinase (Homo sapiens), sequence (P51570 whole entry, looked up): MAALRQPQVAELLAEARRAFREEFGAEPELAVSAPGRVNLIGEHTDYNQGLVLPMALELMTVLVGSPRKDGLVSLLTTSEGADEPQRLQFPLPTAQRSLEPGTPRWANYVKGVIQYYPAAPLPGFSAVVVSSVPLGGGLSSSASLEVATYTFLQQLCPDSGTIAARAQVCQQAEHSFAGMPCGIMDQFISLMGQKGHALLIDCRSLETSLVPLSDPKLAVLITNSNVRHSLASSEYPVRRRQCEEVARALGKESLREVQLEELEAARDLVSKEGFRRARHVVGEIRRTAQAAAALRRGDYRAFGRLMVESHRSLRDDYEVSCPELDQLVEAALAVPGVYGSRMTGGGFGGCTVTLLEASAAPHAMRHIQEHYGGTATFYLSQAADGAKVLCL
Method in brief: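 Enzyme activity is inferred from ATP consumption: human GALK phosphorylates galactose (100 uM) using 35 uM ATP for 1 h at room temperature, and luciferase-based Kinase-Glo Plus reports unconsumed ATP.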

[18] = Validation screen for small molecules that induce DNA re-replication in SW480 colon adenocarcinoma cells (AID 504364)
Method in brief: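 SW480 cells seeded at 250 per well were exposed to compound or DMSO for 48 hr at 37 C, 5% CO2, then stained with Hoechst for 40 min. DNA content per nucleus was imaged (405 nm ex, 500-530 nm em).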

[19] = biological target: Catechol O-methyltransferase (Homo sapiens) (UniProt P21964); test: Confirmatory Screen for Target Class Profiling of Small Molecule Inhibitors of Methyltransferases (AID 1745852); conditions: MTase-Glo luminescence, SAH detection, recombinant enzyme; measured here: COMT max response; stronger effect = lower value
Catechol O-methyltransferase (Homo sapiens), sequence (P21964 whole entry, looked up): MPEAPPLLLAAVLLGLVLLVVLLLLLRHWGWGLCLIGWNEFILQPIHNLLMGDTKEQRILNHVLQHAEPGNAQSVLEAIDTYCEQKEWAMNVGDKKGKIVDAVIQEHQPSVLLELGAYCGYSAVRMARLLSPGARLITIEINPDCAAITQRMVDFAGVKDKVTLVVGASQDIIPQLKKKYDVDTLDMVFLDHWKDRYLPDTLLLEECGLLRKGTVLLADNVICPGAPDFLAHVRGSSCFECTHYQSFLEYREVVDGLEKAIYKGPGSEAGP

[20] = biological target: Guanidinoacetate N-methyltransferase (Homo sapiens) (UniProt Q14353); test: as above; conditions: MTase-Glo luminescence, SAH detection, recombinant enzyme; activity change, negative = inhibition: at 85.7 µM (top of the series) unless noted
[21] = biological target: Nicotinamide N-methyltransferase (Homo sapiens) (UniProt P40261); test: as above; conditions: MTase-Glo luminescence, SAH detection, recombinant enzyme; measured here: NNMT max response; stronger effect = lower value
Nicotinamide N-methyltransferase (Homo sapiens), sequence (P40261 whole entry, looked up): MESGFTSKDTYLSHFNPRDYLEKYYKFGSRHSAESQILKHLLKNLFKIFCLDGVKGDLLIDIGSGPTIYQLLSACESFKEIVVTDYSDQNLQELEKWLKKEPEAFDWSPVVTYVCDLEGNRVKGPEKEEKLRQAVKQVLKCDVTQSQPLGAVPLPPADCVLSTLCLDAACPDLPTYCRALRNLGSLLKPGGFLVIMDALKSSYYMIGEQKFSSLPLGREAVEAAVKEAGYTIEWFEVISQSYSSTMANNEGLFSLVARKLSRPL

[22] = biological target: Phenylethanolamine N-methyltransferase (Homo sapiens) (UniProt P11086); test: as above; conditions: MTase-Glo luminescence, SAH detection, recombinant enzyme; measured here: PNMT max response; stronger effect = lower value
Phenylethanolamine N-methyltransferase (Homo sapiens), sequence (P11086 whole entry, looked up): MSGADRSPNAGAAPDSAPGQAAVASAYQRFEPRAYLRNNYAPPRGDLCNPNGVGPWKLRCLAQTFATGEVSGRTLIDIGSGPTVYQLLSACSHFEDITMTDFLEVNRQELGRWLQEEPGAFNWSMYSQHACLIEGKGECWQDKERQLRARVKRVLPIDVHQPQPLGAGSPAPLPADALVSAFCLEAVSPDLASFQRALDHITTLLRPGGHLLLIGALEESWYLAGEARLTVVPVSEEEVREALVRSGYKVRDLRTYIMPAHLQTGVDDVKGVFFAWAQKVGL

**Q.** With `CCOC(=O)[C@]12Cc3cc(OC)ccc3[C@H]1N(C1CCCCC1)C(=O)c1ccccc12` as the molecule, how does the Potency [1] read?
**A.** The Potency was “inactive”.

**Q.** And the Potency [2]?
**A.** Its Potency is “inactive”.

**Q.** What about the outcome [3] of the same molecule?
**A.** Its outcome is “inactive”.

**Q.** What about the Potency [4] of the same molecule?
**A.** The Potency was “inactive”.

**Q.** With `C[C@]12CC[C@@H](O)CC1CCC1C2CC[C@]2(C)C(=O)CC[C@@H]12` (stereo not given in full) as the molecule, how does the Potency [5] read?
**A.** Its Potency is “inactive”.

**Q.** And the outcome [6]?
**A.** The outcome was “inactive”.

**Q.** And the Potency [7]?
**A.** Its Potency is “inactive”.

**Q.** What about the Potency [8] of the same molecule?
**A.** Its Potency is “inactive”.

**Q.** And the Potency [9]?
**A.** Its Potency is “inactive”.

**Q.** What about the Potency [10] of the same molecule?
**A.** Its Potency is 10 µM (active).

**Q.** What about the outcome [11] of the same molecule?
**A.** The outcome was “inactive”.

**Q.** And the outcome [12]?
**A.** Its outcome is “inactive”.

**Q.** And the Potency [13]?
**A.** Its Potency is “inactive”.

**Q.** And the Potency [14]?
**A.** The Potency was “inactive”.

**Q.** What about the Potency [15] of the same molecule?
**A.** Its Potency is “inactive”.

**Q.** And the outcome [16]?
**A.** Its outcome is “inactive”.

**Q.** And the outcome [17]?
**A.** Its outcome is “inactive”.

**Q.** And the outcome [18]?
**A.** The outcome was “inactive”.

**Q.** For `Cc1oc(-c2ccccc2)nc1CN1C(=O)CN=C(c2ccccc2)c2ccccc21`, which Potency [1] is on record?
**A.** Its Potency is “inactive”.

**Q.** And the activation [2]?
**A.** The activation was 7.27% [at 17.1 µM, percent relative to cAMP agonist control] (inactive).

**Q.** And the activity change, negative = inhibition [3]?
**A.** Its activity change, negative = inhibition is -7.89% [at 30.8 µM] (inactive).

**Q.** What about the activation [4] of the same molecule?
**A.** The activation was 28.8% [at 30.8 µM] (inactive).

**Q.** Which activity [19] does the source give for `CC(=O)c1cccc(NC(=O)NC[C@H]2C[C@@H]3CCN2C[C@@H]3c2cc(-c3ccc(F)cc3)nc(C)n2)c1` here?
**A.** Its activity is 2.65%.

**Q.** And the activity change, negative = inhibition [20]?
**A.** Its activity change, negative = inhibition is 5.17% [at 57.3 µM].

**Q.** What about the activity [21] of the same molecule?
**A.** The activity was -9.36%.

**Q.** And the activity [22]?
**A.** Its activity is 3.37%.

**Q.** For `COc1ccc(-c2cc([C@H]3CN4CC[C@H]3C[C@@H]4CN)nc(C)n2)cc1OC`, which activity [19] is on record?
**A.** The activity was 2.55%.

**Q.** What about the activity change, negative = inhibition [20] of the same molecule?
**A.** Its activity change, negative = inhibition is 1.77%.

**Q.** And the activity [21]?
**A.** Its activity is -94.2%.

**Q.** What about the activity [22] of the same molecule?
**A.** Its activity is 2.63%.
